# Active and inactive are the calls of the source.
# Experiments:
# [1] = small-molecule microarray binders of probe aLefty2, primary screen, biochemical, biotinylated probe, 635/667 nm fluorescence (AID 1094); conditions: higher = more signal;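 also: score merges spot fluorescence near 667 nm with spot signal-to-noise ratio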
# [2] = system: Noggin (protein binding on small-molecule microarray); assay: Noggin binders on small-molecule microarray, primary screen, biochemical, 635/667 nm fluorescence (AID 1095); conditions: 635 nm fluorescence, higher = more signal;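 also: score merges 667 nm feature fluorescence with signal to noise over triplicate slides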
# [3] = biological target: Neurogenic locus notch homolog protein 3 (Homo sapiens) (UniProt Q9UM47); assay: NOTCH3 binders on small-molecule microarray, primary screen, biochemical, 635/667 nm fluorescence (AID 1096); conditions: NOTCH3 binding, 635 nm fluorescence, higher = more signal
# Chain of Neurogenic locus notch homolog protein 3 (Homo sapiens) (Q9UM47 whole entry, looked up): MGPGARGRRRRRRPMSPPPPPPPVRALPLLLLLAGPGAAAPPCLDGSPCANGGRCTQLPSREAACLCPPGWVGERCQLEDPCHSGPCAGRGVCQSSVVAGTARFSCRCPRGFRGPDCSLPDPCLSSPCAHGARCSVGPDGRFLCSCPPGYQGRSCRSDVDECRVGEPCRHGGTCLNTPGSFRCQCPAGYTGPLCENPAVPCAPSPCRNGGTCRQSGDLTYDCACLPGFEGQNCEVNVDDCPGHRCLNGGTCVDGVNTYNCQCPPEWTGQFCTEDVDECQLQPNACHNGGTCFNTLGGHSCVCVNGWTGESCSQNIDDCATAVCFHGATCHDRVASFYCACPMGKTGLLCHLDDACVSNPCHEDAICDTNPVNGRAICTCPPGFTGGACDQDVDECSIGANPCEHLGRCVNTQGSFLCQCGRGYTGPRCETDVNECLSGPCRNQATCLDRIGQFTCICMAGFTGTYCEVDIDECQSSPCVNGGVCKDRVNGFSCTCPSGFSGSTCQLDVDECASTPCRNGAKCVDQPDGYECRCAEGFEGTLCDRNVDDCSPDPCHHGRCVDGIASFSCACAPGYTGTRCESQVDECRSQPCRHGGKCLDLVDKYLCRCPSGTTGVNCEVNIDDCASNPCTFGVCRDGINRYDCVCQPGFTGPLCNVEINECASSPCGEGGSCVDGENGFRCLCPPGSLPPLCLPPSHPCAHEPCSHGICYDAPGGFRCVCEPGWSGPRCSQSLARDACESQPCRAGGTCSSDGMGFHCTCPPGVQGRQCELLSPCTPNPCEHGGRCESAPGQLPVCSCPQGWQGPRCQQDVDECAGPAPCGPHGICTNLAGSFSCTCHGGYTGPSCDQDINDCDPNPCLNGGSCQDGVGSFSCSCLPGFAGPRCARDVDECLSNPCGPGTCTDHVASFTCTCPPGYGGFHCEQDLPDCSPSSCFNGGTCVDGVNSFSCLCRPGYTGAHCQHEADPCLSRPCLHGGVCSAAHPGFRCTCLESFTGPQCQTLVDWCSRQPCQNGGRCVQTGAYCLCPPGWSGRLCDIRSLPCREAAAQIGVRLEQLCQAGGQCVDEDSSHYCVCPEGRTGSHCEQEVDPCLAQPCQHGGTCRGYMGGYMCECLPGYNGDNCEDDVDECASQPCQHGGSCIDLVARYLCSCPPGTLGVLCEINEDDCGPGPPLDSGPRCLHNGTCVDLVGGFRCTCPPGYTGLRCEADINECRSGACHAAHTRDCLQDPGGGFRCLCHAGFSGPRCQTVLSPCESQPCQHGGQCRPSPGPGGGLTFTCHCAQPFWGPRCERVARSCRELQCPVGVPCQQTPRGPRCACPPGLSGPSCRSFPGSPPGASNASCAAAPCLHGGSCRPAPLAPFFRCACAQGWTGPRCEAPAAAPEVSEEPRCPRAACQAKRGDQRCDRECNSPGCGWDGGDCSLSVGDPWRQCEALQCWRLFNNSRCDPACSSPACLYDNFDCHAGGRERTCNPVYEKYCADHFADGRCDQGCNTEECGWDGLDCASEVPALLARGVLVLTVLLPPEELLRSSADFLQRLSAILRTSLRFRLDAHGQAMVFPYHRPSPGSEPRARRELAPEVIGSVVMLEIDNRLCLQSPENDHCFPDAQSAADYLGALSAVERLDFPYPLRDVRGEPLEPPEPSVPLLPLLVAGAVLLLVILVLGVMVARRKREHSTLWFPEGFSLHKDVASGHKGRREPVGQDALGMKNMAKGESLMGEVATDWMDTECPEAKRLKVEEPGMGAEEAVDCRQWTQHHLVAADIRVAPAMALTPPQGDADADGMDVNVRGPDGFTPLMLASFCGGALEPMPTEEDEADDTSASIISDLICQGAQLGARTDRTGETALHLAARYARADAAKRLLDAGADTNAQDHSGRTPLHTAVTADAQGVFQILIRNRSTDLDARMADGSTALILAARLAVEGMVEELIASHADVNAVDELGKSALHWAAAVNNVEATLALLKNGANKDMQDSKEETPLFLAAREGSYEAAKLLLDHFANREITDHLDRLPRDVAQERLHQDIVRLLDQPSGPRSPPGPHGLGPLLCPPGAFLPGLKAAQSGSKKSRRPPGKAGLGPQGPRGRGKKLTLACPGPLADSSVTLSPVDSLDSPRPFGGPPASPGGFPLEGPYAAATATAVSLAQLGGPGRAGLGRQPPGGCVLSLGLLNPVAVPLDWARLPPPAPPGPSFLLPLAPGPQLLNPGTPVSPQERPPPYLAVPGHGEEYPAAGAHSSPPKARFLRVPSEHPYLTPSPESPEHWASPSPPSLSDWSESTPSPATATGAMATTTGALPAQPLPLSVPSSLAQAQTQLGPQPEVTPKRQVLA
# [4] = small-molecule microarray binders of probe aEGFR, primary screen, biochemical, biotinylated probe, 635/667 nm fluorescence (AID 1097); conditions: higher = more signal;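 also: probe is a biotinylated anti-EGFR antibody binding compounds printed on slides; score combines fluorescence near 667 nm and signal to noise of each spot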
# [5] = system: Plasmodium falciparum Sir2 (PF13_0152, Sir2A); assay: pfSir2 binders on small-molecule microarrays, primary screen, biochemical, small-molecule microarray, 635 nm fluorescence (AID 1098); conditions: small-molecule microarray binding, fluorescence 635 nm; higher = more signal;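 also: score merges spot fluorescence intensity with its signal-to-noise ratio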
# [6] = small-molecule microarray binders of probe aDKK1, primary screen, biochemical, biotinylated probe, 635/667 nm fluorescence (AID 1099); conditions: higher = more signal;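 also: score merges 667nm spot fluorescence with signal to noise across triplicate slides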
# [7] = small-molecule microarray binders of probe aCHRDL2, primary screen, biochemical, biotinylated probe, 635/667 nm fluorescence (AID 1100); conditions: higher = more signal
# [8] = splicing luciferase reporter signal modulators, primary screen, spliceosome inhibition project, cell-based, HEK293, splice +/- reporter (AID 1101); conditions: luminescence, 24 h, higher = more signal, called active from +8 up or from −8 down;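 also: HEK293 cells carrying a splicing-competent luciferase reporter gene; test concentration not given here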
# [9] = biological target: Fibroblast growth factor 10 (Homo sapiens) (UniProt O15520); assay: FGF10 binders on small-molecule microarrays, primary screen, biochemical, small-molecule microarray, 635 nm fluorescence (AID 1102); conditions: FGF10 binding, fluorescence 635 nm, higher = more signal
# Chain of Fibroblast growth factor 10 (Homo sapiens) (O15520 whole entry, looked up): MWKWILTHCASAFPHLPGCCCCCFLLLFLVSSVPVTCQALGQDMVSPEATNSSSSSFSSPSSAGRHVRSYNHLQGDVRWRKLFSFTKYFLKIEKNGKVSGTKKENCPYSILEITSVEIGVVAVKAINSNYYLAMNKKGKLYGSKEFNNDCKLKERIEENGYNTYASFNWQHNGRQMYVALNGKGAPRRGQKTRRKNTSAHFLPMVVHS
# [10] = system: glycogen synthase kinase-3 (GSK3A per assay name; protocol says GSK3B); assay: GSK3 binders on small-molecule microarrays, primary screen, biochemical, small-molecule microarray, 635 nm fluorescence, GSK3A (AID 1103); conditions: small-molecule microarray binding, fluorescence 635 nm; higher = more signal; also: the record names both GSK3A and GSK3B
# [11] = biological target: Epidermal growth factor receptor (Homo sapiens) (UniProt P00533); assay: EGFR binders on small-molecule microarrays, primary screen, biochemical, small-molecule microarray, 635 nm fluorescence (AID 1104); conditions: EGFR binding, higher = more signal;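 also: score merges 667 nm emission intensity with spot signal to noise over triplicate slides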
# Chain of Epidermal growth factor receptor (Homo sapiens) (P00533 whole entry, looked up): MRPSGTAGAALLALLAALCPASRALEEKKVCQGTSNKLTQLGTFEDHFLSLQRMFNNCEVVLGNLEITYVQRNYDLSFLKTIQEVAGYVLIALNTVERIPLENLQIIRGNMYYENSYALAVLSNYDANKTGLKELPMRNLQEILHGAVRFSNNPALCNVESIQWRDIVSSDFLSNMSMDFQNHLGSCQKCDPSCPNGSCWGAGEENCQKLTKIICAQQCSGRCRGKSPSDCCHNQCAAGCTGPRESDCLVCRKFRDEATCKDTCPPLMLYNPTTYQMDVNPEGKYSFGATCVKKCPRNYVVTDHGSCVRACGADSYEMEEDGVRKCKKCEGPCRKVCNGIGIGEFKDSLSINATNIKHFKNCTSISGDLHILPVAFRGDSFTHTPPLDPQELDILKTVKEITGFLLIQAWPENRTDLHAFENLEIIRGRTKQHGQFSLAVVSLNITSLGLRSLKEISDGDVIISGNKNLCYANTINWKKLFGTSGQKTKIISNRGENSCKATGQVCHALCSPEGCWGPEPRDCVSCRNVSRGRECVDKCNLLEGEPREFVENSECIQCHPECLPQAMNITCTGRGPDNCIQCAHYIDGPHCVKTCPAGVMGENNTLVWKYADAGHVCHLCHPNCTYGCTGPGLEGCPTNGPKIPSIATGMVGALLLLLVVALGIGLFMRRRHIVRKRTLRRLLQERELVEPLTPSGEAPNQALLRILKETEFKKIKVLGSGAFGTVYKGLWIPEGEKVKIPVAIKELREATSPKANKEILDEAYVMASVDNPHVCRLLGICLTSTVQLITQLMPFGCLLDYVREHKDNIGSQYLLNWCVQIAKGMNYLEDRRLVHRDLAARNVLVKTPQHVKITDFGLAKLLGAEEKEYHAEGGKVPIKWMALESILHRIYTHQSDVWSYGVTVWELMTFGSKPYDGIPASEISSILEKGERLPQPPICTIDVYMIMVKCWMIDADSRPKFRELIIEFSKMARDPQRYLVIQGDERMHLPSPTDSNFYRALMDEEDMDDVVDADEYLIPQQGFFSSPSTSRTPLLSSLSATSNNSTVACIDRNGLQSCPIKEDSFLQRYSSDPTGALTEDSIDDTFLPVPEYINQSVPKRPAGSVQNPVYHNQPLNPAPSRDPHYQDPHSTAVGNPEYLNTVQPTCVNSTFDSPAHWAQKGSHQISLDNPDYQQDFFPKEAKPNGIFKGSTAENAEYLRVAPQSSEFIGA
# [12] = biological target: Follistatin-related protein 3 (Homo sapiens) (UniProt O95633); assay: FSTL3 binders on small-molecule microarrays, primary screen, biochemical, small-molecule microarray, 635 nm fluorescence (AID 1105); conditions: FSTL3 binding, higher = more signal;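 also: score merges emission near 667 nm and signal to noise per printed spot across three slides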
# Chain of Follistatin-related protein 3 (Homo sapiens) (O95633 whole entry, looked up): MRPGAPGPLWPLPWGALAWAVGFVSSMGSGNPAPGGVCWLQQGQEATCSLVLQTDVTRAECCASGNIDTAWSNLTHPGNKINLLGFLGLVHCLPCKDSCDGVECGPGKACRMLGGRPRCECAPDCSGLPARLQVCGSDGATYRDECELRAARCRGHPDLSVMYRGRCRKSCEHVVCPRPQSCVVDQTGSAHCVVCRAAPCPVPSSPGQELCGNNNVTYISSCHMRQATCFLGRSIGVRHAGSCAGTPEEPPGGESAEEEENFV
# [13] = biological target: Dickkopf-related protein 1 (Homo sapiens) (UniProt O94907); assay: DKK1 binders on small-molecule microarrays, primary screen, biochemical, small-molecule microarray, 635 nm fluorescence scan (AID 1106); conditions: DKK1 binding, higher = more signal;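 also: score merges emission near 667 nm with signal to noise over three replicate slides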
# Chain of Dickkopf-related protein 1 (Homo sapiens) (O94907 whole entry, looked up): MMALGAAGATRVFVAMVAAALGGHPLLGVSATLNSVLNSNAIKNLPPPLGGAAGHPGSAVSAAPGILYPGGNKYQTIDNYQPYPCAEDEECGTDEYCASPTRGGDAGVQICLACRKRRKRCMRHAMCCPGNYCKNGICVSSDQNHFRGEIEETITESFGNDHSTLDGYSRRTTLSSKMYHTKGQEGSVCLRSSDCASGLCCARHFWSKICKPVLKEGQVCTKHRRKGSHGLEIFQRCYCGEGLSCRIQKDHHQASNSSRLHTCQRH
# [14] = system: Inhibin beta A chain (activin A); assay: INHBA (activin A) binders on microarrays, primary screen, biochemical, small-molecule microarray, 635 nm fluorescence scan (AID 1107); conditions: small-molecule microarray binding, higher = more signal;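 also: mouse activin A protein probed at 4.33 µg/mL on printed slides; score merges bound-protein fluorescence near 667 nm with spot signal-to-noise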
# [15] = system: Human papillomavirus type 1a protein E7 (residues 44-93); assay: HPV1a E7 fragment binders on microarrays, primary screen, biochemical, small-molecule microarray, residues 44-93, 635 nm fluorescence (AID 1108); conditions: small-molecule microarray binding, fluorescence 635 nm; higher = more signal;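 also: E7 fragment applied at 1 µg/mL in TBST for 1 h at 4 C; score combines spot fluorescence with its signal to noise ratio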
# [16] = modulators of HCV replicon luciferase signal, primary screen, HCV replication inhibitor project, Huh7 cells, luciferase reporter (AID 1109); conditions: 48 h, higher = more signal;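 also: huh7 hepatoma cells harbouring a luciferase neomycin HCV replicon reporter; luciferase luminescence as measure of HCV replicon replication; test concentration not given here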
# [17] = biological target: Left-right determination factor 2 (Homo sapiens) (UniProt O00292); assay: LEFTY2 binders on small-molecule microarrays, primary screen, biochemical, small-molecule microarray, 635 nm fluorescence scan (AID 1110); conditions: LEFTY2 binding, higher = more signal
# Chain of Left-right determination factor 2 (Homo sapiens) (O00292 whole entry, looked up): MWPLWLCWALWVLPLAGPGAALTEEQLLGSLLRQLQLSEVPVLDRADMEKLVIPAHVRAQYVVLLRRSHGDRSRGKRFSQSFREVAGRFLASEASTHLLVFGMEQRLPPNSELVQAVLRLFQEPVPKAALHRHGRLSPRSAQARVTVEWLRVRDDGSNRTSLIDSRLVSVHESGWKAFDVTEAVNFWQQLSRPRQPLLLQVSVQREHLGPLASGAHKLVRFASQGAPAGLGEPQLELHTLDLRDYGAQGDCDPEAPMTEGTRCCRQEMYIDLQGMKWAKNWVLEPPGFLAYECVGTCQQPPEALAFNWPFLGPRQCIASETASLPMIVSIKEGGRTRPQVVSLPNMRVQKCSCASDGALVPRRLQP
# [18] = biological target: Calmodulin-1 (Homo sapiens) (UniProt P0DP23); assay: CALM1 binders on microarrays, EGTA buffer, profiling panel, biochemical, small-molecule microarray, Cy5-labelled CALM1 (AID 1111); conditions: Cy5-CALM1 binding fluorescence, higher = more signal;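 also: labelled calmodulin applied in Tris saline Tween buffer holding calcium plus EGTA and DTT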
# [19] = biological target: Calmodulin-1 (Homo sapiens) (UniProt P0DP23); assay: calcium-bound CALM1 binders on microarrays, profiling panel, artefact control for SMM control-protein annotation, biochemical, small-molecule microarray, Cy5-labelled CALM1, plus calcium (AID 1112); conditions: Cy5-CALM1 binding fluorescence, higher = more signal;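 also: score merges spot fluorescence with signal to noise from triplicate slides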
# [20] = small-molecule microarray binders of probe aWnt5a, primary screen, biochemical, biotinylated probe, 635/667 nm fluorescence (AID 1113); conditions: higher = more signal;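 also: score merges 667 nm fluorescence intensity with signal-to-noise per printed feature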
SMILES,composite z-score [1],composite z-score [2],composite z-score [3],composite z-score [4],composite z-score [5],composite z-score [6],composite z-score [7],z-score [8],composite z-score [9],composite z-score [10],composite z-score [11],composite z-score [12],composite z-score [13],composite z-score [14],composite z-score [15],z-score [16],composite z-score [17],composite z-score [18],composite z-score [19],composite z-score [20]
C=C(CCCC)/C(=C/C[C@H](OC(=O)c1ccncc1)c1ccc(CO)o1)c1cnc2ccccc2c1,-0.0102,1.19,1.09,0.0221,1.14,0.248,-0.0775,-0.964 (inactive),1.09,1.19,0.474,1.46,0.823,1.46,0.229,-1.89,0.429,0.697,0.244,-0.0236
C=CCOC(=O)[C@H]1[C@@H]2C(=O)O[C@@H](c3ccccc3)[C@@H](c3ccccc3)N2[C@@H](c2ccc(OCCOC(=O)[C@H]3C[C@H]4C(=O)N5CCC[C@H]5C(=O)N4[C@H]3c3cccc(OCCO)c3)cc2)[C@]12C(=O)Nc1ccccc12,0.103,1.54,1.04,-0.0828,1.52,-0.125,0.297,-0.676 (inactive),0.795,1.31,0.649,0.978,0.732,0.186,1.05,-1.01,0.427,0.384,0.0829,-0.0607
C=CCC(OC(C)=O)[C@@H]1[C@@H](N(Cc2ccc(-c3ccccc3)cc2)C(=O)c2ccc(-c3ccccc3)cc2)c2cc(OCCCO)ccc2N1C(=O)c1ccc(-c2ccccc2)cc1 (stereo not given in full),0.0525,-0.846,-0.83,-0.0981,-0.104,0.603,0.672,-1.34 (inactive),-0.132,-0.0347,-0.137,0.145,-0.141,1.11,-0.172,0.967,0.337,0.681,0.92,-0.11
COCCCNC(=O)[C@@]1(CCS(=O)(=O)c2ccccc2)N=C(c2ccc(OCCCO)cc2)O[C@H]1c1ccccc1CN=[N+]=[N-],0.568,1.9,1.07,0.242,1.14,1.17,1.12,-0.594 (inactive),1.14,1.31,0.184,0.847,0.245,1.22,1.13,-2.04,0.266,2.02,0.986,0.183
C=C1C=C(Br)C2(OCCCO2)[C@H]2OC12 (stereo not given in full),-0.116,0.104,0.0347,-0.076,0.313,-0.118,-0.533,-0.0861 (inactive),0.125,0.259,0.442,0.322,0.536,0.831,-0.524,1.38,0.333,-0.367,-0.755,-0.176
CC(C)NC(=O)[C@@H]1c2ccccc2C(=O)N(Cc2cc(F)cc(C(F)(F)F)c2)[C@H]1c1ccc(CO)cc1,0.0071,-1.34,-0.706,0.0629,1.51,0.478,0.94,-1.05 (inactive),-0.535,-0.825,-0.979,-1.17,-0.833,-0.476,0.719,0.32,-0.556,0.343,0.916,-0.25
C=CCNC(=O)[C@@H]1[C@H]2C(=O)O[C@H](c3ccccc3)[C@H](c3ccccc3)N2[C@H](c2ccc(O)cc2)[C@@]12C(=O)Nc1ccccc12,-0.189,0.855,0.31,-0.129,0.442,-0.0741,0.363,0.633 (inactive),0.237,-0.608,-1.14,0.133,0.131,-0.287,0.197,-0.603,-1.01,0.439,0.259,-0.0758
CC(=O)NCCCC[C@@H]1NC(=O)[C@@H]2C[C@H](C(=O)O)[C@H](c3cccc(OCCO)c3)N2C1=O,-0.0846,1.6,0.58,0.0437,1.25,-0.018,-0.37,-0.877 (inactive),1.13,1.21,0.782,0.787,1.21,-0.456,0.952,0.436,1.46,-0.188,-0.789,-0.0403

# Reference: PubChem BioAssay
